Holding throughout (experiment): NCI-60 one-dose screen, 48 h (100 = growth as untreated, 0 = no growth, -100 = all killed)
Holding throughout (details): 10 µM unless noted

Assay [1] has as its system NCI-H23 lung.
For assay [2], the system named is NCI-H226 lung.
Assay [3] relates to NCI-H322M lung.
Assay [4] relates to HOP-62 NSCLC.
Assay [5] has as its system NCI-H460 lung.
Assay [6] relates to HOP-92 NSCLC.
The subject of assay [7] is NCI-H522 lung.
Assay [8] concerns A549/ATCC NSCLC.
In assay [9] the test system is 786-0 renal.
Assay [10] concerns COLO 205 colon.

Structures are written as SMILES. This is part of a sample that, as a whole, favours compounds with a hit. Of some 83,000 tested, about 20% had one in any assay.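 48-hour exposure, single concentration, 96-well plates; percent growth endpoint where 0 means no net growth. Active: below 10.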 Unmarked numbers belong to inactive results. Activity calls are given as the source filed them.

As for `COc1ccc2[nH]c(C(=O)N3CCN(C(=O)OCc4ccc5c(Cl)cc(Cl)c(O)c5n4)CC3)cc2c1`, the growth in assay [1] is -85.8% (active); in assay [2], -4.54% (active); in [3], 29.1%; in assay [4], -61.5% (active); in assay [5] it was -58.9% (active); in [6] it was -65.4% (active). Further, the growth in assay [7] was -70.8% (active); in assay [8], -68% (active); in assay [9] it was -91.7% (active); in assay [10], -81.6% (active).
Turning to `CCOC(=O)c1c2c(n3cccc(F)c13)C(=O)c1ncccc1C2=O`, the growth in assay [1] is -0.249% (active); in assay [2], -6.38% (active); in assay [3], 6.61% (active); in [4] it was -37.4% (active); in [5], -22.1% (active); in [6] it was 38.5%. Besides, the growth in assay [7] is 1.44% (active); in assay [8] it was -9.79% (active); in assay [9] it was -17.3% (active); in assay [10] it was 7.04% (active).
Consider `COC12C=C/C(=C(/C(=O)OCc3ccncn3)C(=O)CCCCCCCCC3(OC)C=C/C(=C(/C(=O)OCc4ccncn4)C(=O)CCCCCCCC1)O3)O2`, for which the growth is -37.2% (active) in [1]; -71.8% (active) in assay [2]; -76.5% (active) in assay [3]; 23% in assay [4]; 1.29% (active) in assay [5]; -53.6% (active) in [6]. Further, the growth in [7] was -13.1% (active); in assay [8], 6.41% (active); in [9], -71.2% (active); in [10], 3.33% (active).
`O=S(=O)(Nc1cc(F)cc(Cl)c1)c1ccc(-c2cnc(C3CC3)o2)cc1`: the growth in [1] is 44%; in [2], 43%; in [3] it was 44.5%; in assay [4], 40.5%; in assay [5] it was 20.7%; in assay [6] it was 26.7%. The growth in assay [7] is 1.55% (active); in assay [8], 47.3%; in [9], 30.7%; in [10], 24.3%.
Regarding `S=c1sc2c(Cl)nc(-c3cccnc3)nc2n1-c1ccccc1`, the growth in assay [1] is 17.5%; in assay [2], 85.2%; in assay [3] it was 61%; in [4] it was 27.8%; in assay [5], 57.4%; in assay [6] it was 25.3%. Moreover, the growth in [7] was -65.8% (active); in [8] it was 79.9%; in [9] it was 35.4%; in [10] it was 80%.
As for `C#CCOc1cccc(Nc2ncnc3cc(NC(=O)C=C)ccc23)c1`, the growth in assay [1] was 30.3%; in assay [2], 62.3%; in assay [3], 50.3%; in [4], 40.4%; in [5], 16.1%; in assay [6], 12.3%. The growth in assay [7] was -17.5% (active); in assay [8], 29.7%; in [9], 7.49% (active); in assay [10] it was 17.3%.
With `CC/C(=C(/c1ccc(Cl)cc1)c1ccc(OCCN2CCCCC2)cc1)c1ccc(OC)cc1`, the growth was 50.8% in [1]; 81.3% in assay [2]; 81% in assay [3]; 86.8% in [4]; 32% in [5]; 57% in assay [6]. In addition, the growth was 65.1% in [7], 56.1% in [8], 52% in [9] and 40.4% in [10].
On to `CCCOC(=O)Nc1nc2ccc(SCC(C)C)cc2s1`, for which the growth was 46.4% in assay [1]; 52.4% in assay [2]; 44.1% in [3]; 40.7% in assay [4]; 29.1% in assay [5]; 48.4% in [6]. The growth in assay [7] was 24.1%; in assay [8] it was 34.3%; in assay [9] it was 40.4%; in [10] it was 11.6%.
As for `CCN1C(=S)N(c2ccccc2)C2NC(=S)N(/N=C/C=C/c3ccccc3OC)C21` (stereo not given), the growth in [1] is 32.7%; in assay [2], 58%; in assay [3], 45.6%; in [4], 36.9%; in assay [5], 3.12% (active); in assay [6], 53.5%. In addition, the growth in [7] was -15.5% (active); in [8], 11.4%; in assay [9], 29.4%; in [10], -2.82% (active).
On to `Fc1cc2c(cc1Cl)N(c1ncnc3ccc(-c4ccc5n[nH]nc5c4)cc13)CC2`, for which the growth in [1] is 79.6%; in [2] it was 88.1%; in assay [3], 54.5%; in assay [4], 72.3%; in assay [5] it was 97.1%; in [6], 31.5%. Further, the growth in [7] is 67.3%; in assay [8] it was 77.5%; in [9], 78.6%; in assay [10], 109%.
Consider `O=C1/C(=C/c2cn(-c3ccccc3)nc2-c2ccccc2)SC(=S)N1C1CCCCC1`, for which the growth in [1] is 96.1%; in assay [2], 92%; in assay [3] it was 105%; in [4], 101%; in assay [5] it was 103%; in [6], 46.9%. Further, the growth in assay [7] is 91.5%; in [8], 103%; in [9] it was 106%; in assay [10], 117%.
For the compound `Cc1c(-c2ccc(O)cc2)n(Cc2ccc(OCCN3CCCCCC3)cc2)c2ccc(O)cc12`, the growth in [1] is 77%; in assay [2], 89.7%; in [3] it was 92.3%; in assay [4], 80.6%; in assay [5], 89.3%; in [6], 59.3%. Moreover, the growth in assay [7] was 75.5%; in assay [8], 72.5%; in [9], 75.7%; in assay [10], 106%.
On to `CCN1C(=O)N(CC)C2C1NN=c1s/c(=C\c3ccccc3F)c(=O)n12` (stereo not given), for which the growth was 31.9% in [1]; 48.5% in [2]; 42.6% in assay [3]; 35.1% in [4]; 2.31% (active) in [5]; 40.3% in assay [6]. Also, the growth was -8.42% (active) in [7], 7.92% (active) in assay [8], 20.6% in [9] and -9.98% (active) in assay [10].
For `O=C(O)c1cn(C2CC2)c2cc(N3CCN(C(=O)N(c4ccccc4)c4nc(-c5ccccc5)cs4)CC3)c(F)cc2c1=O`, the growth in assay [1] was -3.61% (active); in assay [2] it was 4.84% (active); in assay [3], 2.44% (active); in assay [4], -1.15% (active); in assay [5], 2.93% (active); in assay [6], -25% (active). In addition, the growth was -25% (active) in assay [7], 9.6% (active) in assay [8], 4.01% (active) in assay [9] and -20.6% (active) in [10].
Take `COC(=O)c1c(C)c2n(c1C)C(=O)C(c1ccccc1)=C2`: the growth in assay [1] was 68.9%; in assay [2], 61.8%; in assay [3], 94.5%; in [4], 72.7%; in assay [5], 89.5%; in assay [6], 65.8%. Also, the growth was 61.9% in assay [7], 39.6% in assay [8], 94.3% in assay [9] and 79.3% in assay [10].
On to `COc1ccc(-c2ccc(-c3ccc(C(=N)N)cc3)s2)cc1Cl`, for which the growth in assay [1] was 61.4%; in [2], 92.8%; in assay [3], -35.5% (active); in [4], 34.5%; in assay [5], -66.4% (active); in assay [6] it was 75.8%. For the same compound, the growth in assay [7] is -36.1% (active); in assay [8] it was -48.2% (active); in assay [9] it was -83.1% (active); in assay [10] it was -36.1% (active).
In the case of `CN(C)CC(C)(C)C(=O)/C=C/c1ccccc1`, the growth in assay [1] was -28.8% [25 µM] (active); in assay [2], -17.9% [25 µM] (active); in assay [3], -16.3% [25 µM] (active); in assay [4] it was 12.3% [25 µM]; in assay [5] it was -27% [25 µM] (active); in [6] it was -32.3% [25 µM] (active). The growth in assay [7] is -81.1% [25 µM] (active); in [8], 0.382% [25 µM] (active); in assay [9], -46.6% [25 µM] (active); in assay [10], -87% [25 µM] (active).
In the case of `O=C1c2c(c3c4ccccc4[nH]c3c3ccc4ccccc4c23)C(=O)N1CCN1CCOCC1`, the growth in assay [1] is 32.6%; in [2] it was 61.4%; in [3] it was 51.8%; in assay [4], 45.8%; in [5], 2.17% (active); in [6], 66.1%. Besides, the growth is 29.1% in assay [7], 28.8% in assay [8], 52.5% in assay [9] and 55.5% in assay [10].
In the case of `Cc1ccc(CNc2ccc3nc(CCC4CCCCC4)[nH]c3c2)cc1`, the growth in assay [1] is 30.6%; in assay [2], 43.2%; in assay [3] it was 92.3%; in assay [4], 73%; in [5], 58.4%; in assay [6], 0.719% (active). In addition, the growth in assay [7] is 9.99% (active); in assay [8], 63.3%; in [9], 52.2%; in [10], -30% (active).
As to `CC(=O)Oc1ccc(/C(=C(\C)c2ccc(Cl)cc2)c2ccc(OCCN3CCCCC3)cc2)cc1`, the growth was 46.9% in assay [1]; 70.7% in assay [2]; 84.7% in assay [3]; 52.8% in [4]; 20.2% in assay [5]; 49.4% in assay [6]. In addition, the growth in assay [7] was 21.2%; in assay [8], 31.7%; in assay [9], -35.5% (active); in [10], -52.4% (active).
Take `C#CCOc1ccc2ncnc(Nc3ccc(NC(=O)C=C)cc3)c2c1`: the growth in assay [1] was 2.09% (active); in [2], 97.7%; in [3] it was 69.5%; in assay [4], 78.5%; in assay [5], 24.1%; in assay [6] it was -36.8% (active). Also, the growth is -75.7% (active) in assay [7], 80% in assay [8], -37.7% (active) in [9] and -57.6% (active) in assay [10].
For the compound `O=C(Nc1ccccc1)Nc1ncnc2c1ncn2-c1ccc(Cl)cc1`, the growth in assay [1] is 88.5%; in assay [2], 65%; in assay [3] it was 79.3%; in assay [4] it was 75.4%; in [5], 46.3%; in [6] it was 97.3%. Besides, the growth in assay [7] was 85.4%; in assay [8] it was 83.7%; in [9] it was 46.9%; in assay [10], 86.8%.
Turning to `O=C(NCCNc1nccc(Nc2ccc(S(=O)(=O)Nc3ccccn3)cc2)n1)c1cccc([N+](=O)[O-])c1`, the growth was 97.4% in [1]; 98.7% in assay [2]; 106% in [3]; 99.2% in assay [4]; 104% in [5]; 102% in assay [6]. The growth in assay [7] was 82%; in assay [8], 94.8%; in [9], 98%; in [10], 110%.
In the case of `O=C(CN1C(=O)S/C(=C\c2ccccc2)C1=O)Nc1ncc(Cc2ccccc2Cl)s1`, the growth in assay [1] was 102%; in [2] it was 95.7%; in [3], 95.9%; in assay [4], 103%; in [5], 110%; in assay [6], 108%. Besides, the growth in [7] is 81%; in assay [8] it was 98.6%; in [9] it was 107%; in [10], 113%.
`O=C(/C=C/c1cccs1)Nc1ncc(Cc2ccccc2F)s1`: the growth in assay [1] was 47.5%; in assay [2], 57.8%; in assay [3] it was 37.9%; in assay [4], 22.4%; in assay [5] it was 12.9%; in assay [6] it was 60%. Also, the growth in assay [7] is 6.23% (active); in assay [8] it was 29%; in assay [9], 30.8%; in [10], 4.7% (active).
On to `O=C1/C(=C/c2ccccc2O)CC/C1=C\c1ccccc1O`, for which the growth in [1] was 59.8%; in assay [2], 82.9%; in assay [3], 96.4%; in assay [4], 94%; in [5] it was 68.9%; in assay [6], 20%. Further, the growth in assay [7] was 56%; in assay [8], 93.8%; in [9], 54.3%; in assay [10], 107%.

The values are drawn from PubChem BioAssay (NCI).
